Marburg entry inh – Marburg virus entry inhibition. Marburg virus pseudotyped entry inhibition, cell reporter. Potency, µM (top dose mostly 37.8 µM), inactives show at the top dose activity change, negative = inhibition, hits mostly inhibitors. 1.8% of 300,000 active. AID 540276; calls by dose curve; tested in HEK293 cells; also: potency is read from the fitted curve at half-maximal effect; % is scaled to controls: 0 for no effect and ±100 for the full control effect
LASV entry inh – Lassa virus entry inhibition | 1.2% of 300,000 active | Lassa virus pseudotype entry inhibition, cell reporter | Potency, µM (titrated, usually from 37.9 µM), without a hit: at the top dose activity change, negative = inhibition, hits mostly inhibitors; calls by dose curve; tested in HEK293 cells; also: potency is read from the fitted curve at half-maximal effect; % is scaled to controls: 0 for no effect and ±100 for the full control effect; nearly all actives have a fitted effect of over 50% in size
HCV inhibitor – inhibitors of hepatitis C virus infection; Huh7.5.1 HCVcc-Cre infection, luciferase reporter, 44 h; Potency, µM (top dose mostly 41.8 µM), for inactives: at the highest dose activity change, negative = inhibition, actives largely listed as inhibitors; 3.4% of 340,000 active; active = well fitted inhibition curve with a large enough effect; inconclusive = small, poorly fitted or top-dose-only effect, or another doubt; inactive = no such curve, though single readings can be large or run the other way; also: potency is read from the fitted curve at half-maximal effect; % is scaled to controls: 0 for no effect and ±100 for the full control effect
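Seed cells (1,000/well) for 4 h; treat with compound and infect with HCVcc-Cre, moi about 0.5. Incubate 44 h, then detect luciferase activity.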
FMDV inh – blocks foot and mouth disease virus. FMDV antiviral cell-based qHTS. Potency, µM (series often up to 57.9 µM), inactives show at the highest dose activity change, negative = inhibition, hits mostly inhibitors. 1.2% of 410,000 active; calls by dose curve; tested in HEK293T cells; also: read-out not given here; potency is read from the fitted curve at half-maximal effect; % is scaled to controls: 0 for no effect and ±100 for the full control effect; nearly all actives have a fitted effect of over 45% in size
Shiga toxin inh – inhibitors of Shiga toxin in Vero cells | Vero cells, Shiga toxin protein synthesis inhibition reporter | inhibition, % at 38.7 µM | 9.2% of 290,000 active | AID 2315; in the data active = inhibition mostly above about 28%, no sharp cut-off; inactive = mostly below about 43%; also: 0% is about no effect
CHX counter – counter-screen for Shiga toxin inhibitors: cycloheximide protein synthesis inhibition. cell reporter, cycloheximide protein synthesis inhibition counterscreen. max response, %. 12% of 300,000 active; in the data active = max response mostly above about 13%, no sharp cut-off; inactive = mostly below about 14%; also: read at 38.3 µM for the half of the compounds with a filed dose; 0% is about no effect
Active calls of the source: *; ? = inconclusive; nt = no result shown; + = active, no number; [ ] = dose if it differs, or a comment. An excerpt weighted towards active compounds, which were near 13% of everything screened.

SMILES	Marburg entry inh	LASV entry inh	HCV inhibitor	FMDV inh	Shiga toxin inh	CHX counter
N/C(=N\OC(=O)c1ccccc1Cl)c1ccccn1	?	2.06µM*	21.2%	-89.4%	-11.4	2.3
CC1=C(C(=O)N2CCOCC2)CC(CC(=O)NC2CCCC2)C(=O)N1Cc1ccc(C(C)(C)C)cc1 (stereo not given)	nt	nt	nt	-9.3%	nt	nt
Cc1cc(-c2csc(NC(=O)c3ccc(C#N)cc3)n2)c(C)n1Cc1ccccc1	?	1.7%	?	-28.1%	-4.4	-1.1
Cc1ccc(-n2c(SCC(=O)NCc3ccccc3)nc3c([nH]c4ccccc43)c2=O)cc1	0.3%[46.1 µM]	-24.8%[46.1 µM]	nt	-8.0%	nt	nt
Cc1ccc(C(=O)NC(=S)Nc2ccc3c(c2)OCCO3)c(C)c1	7.2%	-13.3%	-9.2%	-2.8%	71.0*	33.2*
O=C(N/N=C/c1cccc([N+](=O)[O-])c1)c1cccc(Br)c1	-13.7%	-0.1%	-7.8%	16.2%	23.9	21.9*
COc1cc(/C=C2\C(=N)N3N=CSC3=NC2=O)ccc1OS(=O)(=O)c1ccccc1	?	20.3%[46.1 µM]	8.6%	-6.6%	18.4	15.8*
C=CC(C)(C)c1c(O)c(CC=C(C)C)c(O)c2c(=O)c3ccc(O)c(O)c3oc12	nt	nt	11.2µM*	?	nt	nt
CC(=O)c1ccc(NC(=O)C2CCN(S(=O)(=O)c3cccnc3)CC2)cc1	nt	nt	28.4%	-3.2%	11.3	1.4
Cn1c(=O)c2c(-c3ccccc3)n(-c3cc([N+](=O)[O-])ccc3N)cc2n(C)c1=O	nt	nt	nt	-5.6%	nt	nt
O=C1CCC(=O)N1c1ccc(S(=O)(=O)Nc2cccc(Br)c2)cc1	0.3%[46.1 µM]	-1.6%	9.5%	7.6%	2.6	-6.3
O=C(N/N=C/c1ccccc1)c1ccc(OCc2ccccc2)cc1	nt	nt	-2.0%	26.9%	1.7	4.5
CC(=O)N1CCc2c(sc(NC(=O)C3COc4ccccc4O3)c2C(N)=O)C1 (stereo not given)	0.5%[46.1 µM]	-4.5%[46.1 µM]	?	7.6%	22.6	31.4*
CC(C)c1ccc(NC(=O)COc2nncc3ccccc23)cc1	24.5%[46.1 µM]	20.4%	1.2%	20.6%	42.5*	24.1*
CCNC(=O)C1(C)CCCN(Cc2csc3ccccc23)C1 (stereo not given)	nt	nt	nt	-19.2%	nt	nt
CC(C)CC(NC(N)=O)C(=O)Nc1ccc2c(c1)OCO2 (stereo not given)	nt	nt	6.6%	28.3%	48.9	29.7*
CSCCCNC(=S)N1CCc2ccccc2C1	?	-17.7%[46.1 µM]	-27.1%	21.4%	73.8	28.8*
COC(=O)CSc1nc(-c2ccccc2)cc(-c2ccco2)c1C#N	?	-4.2%	?	-4.8%	83.3*	41.0*
Cc1cc(=O)[nH]c(N/N=C2/CCCC/C2=C\c2ccccc2)n1	nt	nt	-5.9%	4.7%	18.6	1.8
CC(=O)NC(Cc1c[nH]c2ccccc12)C(=O)Nc1ccc2c(c1)OCO2 (stereo not given)	?	18.7%	-1.9%	4.3%	38.4*	9.3
Cc1csc(SCC(=O)Nc2nccs2)n1	?	15.9%	?	6.2%	nt	nt
CCOC(=O)CSC1=C(C#N)C(c2ccccc2C)C2=C(CCCC2=O)N1 (stereo not given)	?	-2.5%	-5.4%	-25.9%	3.9	-1.4
CCc1ccc(NC(=O)CCNC(=O)Cn2cnc3ccccc3c2=O)cc1	11.9%[46.1 µM]	18.4%	-8.5%	-3.2%	-5.2	-9.1
Cc1ccc(OC(=O)COc2ccccc2C)cc1	1.9%[46.1 µM]	-5.2%[46.1 µM]	10.6%	-5.1%	-3.5	-2.6
Cc1ccc(N/C=C/C(=O)c2cccs2)cc1	nt	nt	-1.6%	-50.7%	17.0	24.1
SMILES	Marburg entry inh	LASV entry inh	HCV inhibitor	FMDV inh	Shiga toxin inh	CHX counter
CCN(CC)C(=O)Cn1cc(C(=O)C(=O)N2CCN(Cc3ccccc3)CC2)c2ccccc21	11.4%[46.1 µM]	-7.5%[46.1 µM]	16.7%	-5.7%	-2.1	-1.1
CCOc1[nH]n(-c2ccccc2)c(=O)c1C=NCc1cccnc1	nt	nt	3.8%	17.2%	-5.7	8.9
COc1ccc(/C=C2/N=C3CCCCCN3C2=O)cc1OC	16.2%	5.6%	16.8%	22.1%	11.0*	11.5
Cc1cc(-c2ccc(C)c(S(=O)(=O)NCc3ccc(Cl)cc3)c2)on1	nt	-22.7%[46.1 µM]	nt	4.3%	nt	nt
S=c1sc2c(Cl)ncnc2n1-c1ccccc1	23.1µM*	23.1µM*	3.98µM*	?	-26.5	-0.9
Cc1ccc(NC(=O)/C(C#N)=C/c2cccs2)c(C)c1	?	?	-3.5%	40.5%	100.8*	50.0*
COC(=O)c1cc(NC(=O)c2ccc(OC)cc2)c(=O)oc1C	-19.1%[46.1 µM]	13.1%	12.1%	28.3%	25.2	17.4
Cc1ccc(N(CC(=O)Nc2ccccc2-c2ccccc2)S(=O)(=O)c2ccccc2)cc1	?	?	10µM*	-9.7%	-4.0	1.0
CCCN(CCC)S(=O)(=O)c1ccc(C(=O)NNc2nc(-c3ccccc3)c3cc(Br)ccc3n2)cc1	?	-27.3%	-3.5%	-20.3%	-8.0	3.9
O=C(CSc1nncs1)Nc1ccc2c(c1)OCCO2	9.6%	3.2%	10.8%	29.3%	58.4*	58.7*
Cc1cccc(NC(=O)CN2C(=O)N/C(=C/c3ccc(C)s3)C2=O)c1	1.9%	-18.8%	3.5%	-11.1%	39.5	1.3
Cc1ccccc1OCC(=O)Nc1nc2ccccc2[nH]1	?	27.6%	-1.1%	75.5%	107.7*	31.6*
C/C(=N\NC(=O)c1nnn(-c2nonc2N)c1CN1CCC(C)CC1)c1cccc(Br)c1	nt	nt	9.0%	-15.7%	10.7	8.1
Cc1ccc2c(Cl)c(C(=O)NCCCN3CCOCC3)sc2c1	nt	nt	nt	53.3%	nt	nt
CC(C)Cn1cnc2sc3c(c2c1=N)CCCC3	?	-10.4%	-14.8%	-21.0%	33.3	5.5
CN(C)CCc1ccc(O)cc1	nt	nt	nt	6.2%	nt	nt
CCOc1cc(C2NC(=O)N(C)C(C)=C2[N+](=O)[O-])ccc1OC(C)=O (stereo not given)	nt	nt	-14.4%	-14.0%	2.0	1.3
C/C(Cl)=C/CSc1nn2c(=O)c3ccccc3nc2s1	5.0%	4.6%	8.1%	25.7%	61.8*	40.9*
CCc1nc2ccc(C(=O)N3CCN(C(=O)c4ccco4)CC3)cn2c1N(C)C(=O)Nc1ccccc1OC	nt	nt	nt	-20.2%	nt	nt
COc1ccc(-c2nc3c(C(=O)NCCN(C)C)cccc3c3ccccc23)cc1	?	?	?	-23.5%	nt	nt
COc1ccc(NS(=O)(=O)c2ccc3oc(Nc4ccc5c(c4)OCCO5)nc3c2)cc1	-13.9%	?	3.98µM*	7.6%	+	30.1*
COc1ccc(N(C(=O)CNS(=O)(=O)c2ccccc2)C(C(=O)NCc2ccco2)C(C)C)cc1 (stereo not given)	-16.7%[46.1 µM]	-9.7%[46.1 µM]	9.3%	-18.3%	3.9	0.4
Cc1cc2ncn(/N=C/c3cccnc3)c2cc1C	-13.1%	-23.1%	?	-10.3%	-10.5	-1.8
Cn1c(SCc2nc(-c3ccc(Cl)cc3)no2)nnc1-c1cccs1	14.2%	10.2%	-17.8%	-0.5%	22.2	10.0
c1cc2c(cc1OCCNC1CCCC1)CCC2	nt	nt	nt	nt	-3.9	8.0
CCN(CC)CCNC(=O)C(Cl)=C1C(Cl)=C(Cl)C(Cl)=C1Cl	?	?	?	22.4µM*	nt	nt
Cc1ccc(C(=O)NCCSc2snnc2C)cc1	?	-1.5%	-6.4%	27.2%	70.7*	54.3*

High-throughput results: PubChem BioAssay, National Center for Advancing Translational Sciences (NCATS)
